{
  "source": "PubChem BioAssay",
  "key": {"[1]": {"biological_target": "Cell division control protein 42 homolog (Homo sapiens) (UniProt P60953)", "sequence (P60953 whole entry, looked up)": "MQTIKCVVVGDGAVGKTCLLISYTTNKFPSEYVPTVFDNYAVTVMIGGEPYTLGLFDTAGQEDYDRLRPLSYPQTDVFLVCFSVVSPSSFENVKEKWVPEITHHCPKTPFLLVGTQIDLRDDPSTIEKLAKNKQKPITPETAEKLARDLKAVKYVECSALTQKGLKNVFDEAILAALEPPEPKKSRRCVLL", "experiment": "inhibition of fluorescent GTP binding to constitutively active Cdc42 – biochemical, multiplex bead flow cytometry, Bodipy-FL-GTP, dose response (AID 1333;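 active = fitted half-maximal concentration within the tested dose range, moderate curve steepness, a statistically real signal drop, and little compound fluorescence or tag-binding interference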)"}, "[2]": {"biological_target": "Cell division control protein 42 homolog (Homo sapiens) (UniProt P60953)", "experiment": "inhibition of fluorescent GTP binding to wildtype Cdc42 – biochemical, multiplex bead flow cytometry, Bodipy-FL-GTP, dose response (AID 1334;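 active = fitted half-maximal concentration within the tested range, moderate curve steepness, significant signal drop, and little compound fluorescence or bead-linkage interference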)", "conditions": "bead-based flow cytometry, Bodipy-FL-GTP binding to GST-Cdc42; at 100 µM (top of the series) unless noted"}, "[3]": {"biological_target": "GTPase HRas (Homo sapiens) (UniProt P01112)", "sequence (P01112 whole entry, looked up)": "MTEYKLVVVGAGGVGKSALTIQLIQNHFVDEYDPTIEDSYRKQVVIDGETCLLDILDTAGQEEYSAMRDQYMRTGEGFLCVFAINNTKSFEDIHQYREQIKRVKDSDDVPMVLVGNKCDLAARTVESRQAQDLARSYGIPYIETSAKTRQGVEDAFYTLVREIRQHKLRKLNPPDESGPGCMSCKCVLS", "experiment": "Ras wt fluorescent GTP loading blockade – biochemical, wildtype, multiplex bead flow cytometry, dose response (AID 1335;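 active = fitted half-maximal concentration within 10 nM to 100 µM, steepness 0.5 to 2, significant signal drop, low assay interference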)", "conditions": "bead-based flow cytometry, Bodipy-GTP binding to GST-Ras; at 100 µM (top of the series) unless noted"}, "[4]": {"test_system": "Ras-related protein Rab-7a (dog), GTP binding", "experiment": "blockers of fluorescent GTP binding to Rab7 – biochemical, wildtype, multiplex bead flow cytometry, dose response (AID 1336; call rule not given here)"}, "[5]": {"biological_target": "GTPase HRas (Homo sapiens) (UniProt P01112)", "experiment": "blockade of GTP loading onto mutant Ras – biochemical, activated mutant, multiplex bead flow cytometry, dose response (AID 1341;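 active = dose-response curve with midpoint inside the tested range, moderate steepness, significant amplitude and little compound fluorescence or bead-attachment interference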;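 note: GST-tagged constitutively activated Ras mutant immobilized on beads and multiplexed with other GTPases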)"}, "[6]": {"biological_target": "Ras-related C3 botulinum toxin substrate 1 (Homo sapiens) (UniProt P63000)", "experiment": "inhibition of wildtype Rac1 nucleotide loading – biochemical, multiplex bead flow cytometry, dose response (AID 1340;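 active = dose curve with midpoint inside tested range, moderate steepness, plateau gap beyond fit error, low compound glow and bead-link interference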)", "conditions": "GST-Rac1 beads, Bodipy-FL-GTP binding; at 100 µM (top of the series) unless noted"}, "[7]": {"biological_target": "Regulator of G-protein signaling 16 (Homo sapiens) (UniProt O15492)", "experiment": "small molecules altering RGS protein interactions with GNAO1 – biochemical, multiplexed beads, flow cytometry, RGS4/7/8/16/19, primary screen (AID 1504);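 note: fluorescently labeled Galpha-o bound to GDP with aluminium fluoride binding biotinylated RGS beads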", "conditions": "multiplexed bead flow cytometry, measured here: RGS16 interaction, at 10 µM"}, "[8]": {"biological_target": "Regulator of G-protein signaling 19 (Homo sapiens) (UniProt P49795)", "experiment": "small molecules altering RGS protein interactions with GNAO1 – biochemical, multiplexed beads, flow cytometry, RGS4/7/8/16/19, primary screen (AID 1504)", "conditions": "multiplexed bead flow cytometry, measured here: RGS19 interaction, at 10 µM"}, "[9]": {"biological_target": "Regulator of G-protein signaling 7 (Homo sapiens) (UniProt P49802)", "experiment": "small molecules altering RGS protein interactions with GNAO1 – biochemical, multiplexed beads, flow cytometry, RGS4/7/8/16/19, primary screen (AID 1504)", "conditions": "multiplexed bead flow cytometry, measured here: RGS7 interaction, at 10 µM"}, "[10]": {"biological_target": "Regulator of G-protein signaling 8 (Homo sapiens) (UniProt P57771)", "experiment": "small molecules altering RGS protein interactions with GNAO1 – biochemical, multiplexed beads, flow cytometry, RGS4/7/8/16/19, primary screen (AID 1504)", "conditions": "multiplexed bead flow cytometry, measured here: RGS8 interaction, at 10 µM"}, "[11]": {"experiment": "hit retest on RPL19A-GFP reporter strain – cell-based, S. cerevisiae, flow cytometry, cherry picks, mother/daughter gates, confirmation (AID 2270;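 active = GFP response below 50% of the DMSO control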)", "conditions": "3 h, at 10 µM, stronger effect = lower value, 100 = same GFP as DMSO wells"}, "[12]": {"experiment": "yeast TOR pathway reporter LAP4-GFP change – cell-based, cherry picks, flow cytometry, mother/daughter gates, confirmation (AID 2271;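 active = GFP response above 150% of the DMSO control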;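 note: ratio of sample to DMSO plate mean so 100% equals DMSO level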)", "conditions": "S. cerevisiae LAP4-GFP strain, 3 h, at 10 µM, stronger effect = higher value, 100 means same as DMSO control"}, "[13]": {"experiment": "TOR pathway reporter MEP2-GFP, retest of hits – S. cerevisiae, flow cytometry GFP, cherry picks, confirmation (AID 2272;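 active = GFP response above 150% of the DMSO control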;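 note: ratio of well signal to plate DMSO mean so 100% equals DMSO level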)", "conditions": "S. cerevisiae MEP2-GFP strain, 3 h, at 10 µM, stronger effect = higher value"}, "[14]": {"experiment": "yeast AGP1-GFP fluorescence change, single-dose – cell-based, flow cytometry, S. cerevisiae, cherry picks, confirmation (AID 2273);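 note: median GFP channel fluorescence over the whole cell population gate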", "conditions": "S. cerevisiae AGP1-GFP strain, 3 h, at 10 µM"}, "[15]": {"experiment": "TOR pathway CIT2 reporter hit retest – S. cerevisiae, GFP fusion, cherry picks, mother/daughter gates, confirmation (AID 2274)", "conditions": "S. cerevisiae CIT2-GFP strain, flow cytometry, 3 h, at 10 µM, stronger effect = higher value"}, "[16]": {"experiment": "green-channel fluorescence artefact in S. cerevisiae – s288c strain, artefact control for yeast TOR pathway GFP screen, dose response (AID 2757;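 active = fluorescence span over the dose series, or activity score, above about 33, limit read from the data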;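 note: thousands of bead-calibrated equivalent soluble fluorophore molecules from median cell fluorescence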)", "conditions": "520 nm autofluorescence, flow cytometry, 3 h, at 33 µM, stronger effect = higher value, zero means same as solvent-only cells"}, "[17]": {"conditions": "measured here: daughter cell gate"}, "[18]": {"conditions": "measured here: mother cell gate"}, "[19]": {"conditions": "measured here: daughter cell gate response"}, "[20]": {"conditions": "measured here: mother cell gate response"}},
  "note": "For some assays here: Results with a measured potency or affinity are listed apart. The list shows a part of the results. Calls of active or inactive are those of the source.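 Rule for the calls, unless noted: active = GFP response above 150% of the DMSO level; inconclusive = fewer than 70 events counted for a yeast strain; inactive = the rest.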",
  "data": [
    {"smiles": "O=C(O)CCN1C(=O)/C(=C/c2ccc(-c3nc4ccccc4s3)o2)SC1=S", "values": [
      {"measurement": "outcome", "setting": "[1]", "result": "inactive"},
      {"measurement": "fluorescence, percent of control (lower = inhibition)", "setting": "[2]", "result": 32.8, "unit": "%"},
      {"measurement": "GTP binding, percent of control", "setting": "[3]", "result": 53.9, "unit": "%"},
      {"measurement": "outcome", "setting": "[4]", "result": "inactive"},
      {"measurement": "outcome", "setting": "[5]", "result": "inactive"}
    ]},
    {"smiles": "CN(c1ccccc1)c1ccc(/C=c2\\s/c(=C(/C#N)C(=O)C(C)(C)C)n(Cc3ccco3)c2=O)cc1", "values": [
      {"measurement": "outcome", "setting": "[1]", "result": "inactive"},
      {"measurement": "fluorescence, percent of control (lower = inhibition)", "setting": "[2]", "result": 160, "unit": "%"},
      {"measurement": "GTP binding, percent of control", "setting": "[3]", "result": 157, "unit": "%"},
      {"measurement": "outcome", "setting": "[4]", "result": "inactive"},
      {"measurement": "GTP binding signal, raw median fluorescence (lower = inhibition) (MCF (arbitrary fluorescence units))", "setting": "[6]", "result": 180},
      {"measurement": "outcome", "setting": "[5]", "result": "inactive"},
      {"measurement": "RGS16–Galpha-o binding response", "setting": "[7]", "result": 551, "unit": "%"},
      {"measurement": "RGS19–Galpha-o binding response", "setting": "[8]", "result": 4650, "unit": "%"},
      {"measurement": "RGS7–Galpha-o binding response", "setting": "[9]", "result": 421, "unit": "%"},
      {"measurement": "RGS8–Galpha-o binding response", "setting": "[10]", "result": 134, "unit": "%"},
      {"measurement": "GFP response vs DMSO", "setting": "[11]", "result": "118% (inactive)"},
      {"measurement": "GFP response vs DMSO", "setting": "[11]; [17]", "result": 118, "unit": "%"},
      {"measurement": "GFP response vs DMSO", "setting": "[11]; [18]", "result": 116, "unit": "%"},
      {"measurement": "GFP response relative to DMSO", "setting": "[12]", "result": "235% (active)"},
      {"measurement": "GFP response relative to DMSO", "setting": "[12]; [19]", "result": 240, "unit": "%"},
      {"measurement": "GFP response relative to DMSO", "setting": "[12]; [20]", "result": 231, "unit": "%"},
      {"measurement": "GFP response vs DMSO", "setting": "[13]", "result": "309% (active)"},
      {"measurement": "GFP response, % of DMSO", "setting": "[14]", "result": "126% (inactive)"},
      {"measurement": "GFP response, % of DMSO", "setting": "[15]", "result": "231% (active)"},
      {"measurement": "GFP response, % of DMSO", "setting": "[15]; [17]", "result": 229, "unit": "%"},
      {"measurement": "GFP response, % of DMSO", "setting": "[15]; [18]", "result": 230, "unit": "%"},
      {"measurement": "fluorescence change (kMESF span)", "setting": "[16]", "result": "19.9 (inactive)"}
    ]},
    {"smiles": "CCOc1nnc(C)c2c(C)n(-c3cccc(OC)c3)nc12", "values": [
      {"measurement": "outcome", "setting": "[1]", "result": "inactive"},
      {"measurement": "fluorescence, percent of control (lower = inhibition)", "setting": "[2]", "result": 55.9, "unit": "%"},
      {"measurement": "GTP binding, percent of control", "setting": "[3]", "result": 67.2, "unit": "%"},
      {"measurement": "outcome", "setting": "[4]", "result": "inactive"},
      {"measurement": "GTP binding signal, raw median fluorescence (lower = inhibition) (MCF (arbitrary fluorescence units))", "setting": "[6]", "result": 194},
      {"measurement": "outcome", "setting": "[5]", "result": "inactive"},
      {"measurement": "GFP response vs DMSO", "setting": "[11]", "result": "104% (inactive)"},
      {"measurement": "GFP response vs DMSO", "setting": "[11]; [17]", "result": 102, "unit": "%"},
      {"measurement": "GFP response vs DMSO", "setting": "[11]; [18]", "result": 106, "unit": "%"},
      {"measurement": "GFP response relative to DMSO", "setting": "[12]", "result": "98.7% (inactive)"},
      {"measurement": "GFP response relative to DMSO", "setting": "[12]; [19]", "result": 98.7, "unit": "%"},
      {"measurement": "GFP response relative to DMSO", "setting": "[12]; [20]", "result": 100, "unit": "%"},
      {"measurement": "GFP response vs DMSO", "setting": "[13]", "result": "102% (inactive)"},
      {"measurement": "GFP response, % of DMSO", "setting": "[14]", "result": "99.8% (inactive)"},
      {"measurement": "GFP response, % of DMSO", "setting": "[15]", "result": "108% (inactive)"},
      {"measurement": "GFP response, % of DMSO", "setting": "[15]; [17]", "result": 105, "unit": "%"},
      {"measurement": "GFP response, % of DMSO", "setting": "[15]; [18]", "result": 109, "unit": "%"}
    ]}
  ]
}
